According to PubChem BioAssay AID1572 (National Center for Advancing Translational Sciences (NCATS), 2009):
Records with an inconclusive call do not appear. Unmarked numbers belong to inactive results. Active and inactive are the calls of the source. Calls follow the shape of the dose curve; as a rule, active = well fitted curve in either direction with a large enough effect; inconclusive = small, poorly fitted or top-dose-only effect; inactive = flat fitted curve, though single readings scatter.

Test: Total Fluorescence Confirmation Counterscreen for Inhibitors of the Interaction of Thyroid Hormone Receptor and Steroid Receptor Coregulator 2
Conditions: Texas Red total fluorescence, TRbeta/SRC2 FP artifact counterscreen; series mostly up to 92.2 µM; total fluorescence change, both ways: at the top concentration
Description: NIH Molecular Libraries Probe Production Network [MLPCN] NIH Chemical Genomics Center [NCGC] MLPCN Grant: DK058080 Assay Provider: R. Kip Guy, St. Jude Children's Research Hospital NCGC Assay Overview: Thyroid receptor (TR) regulates many homeostatic processes including basal metabolism, cardiovascular function, body weight, and lipid trafficking. TR modulators are potential therapeutics for obesity and hyperlipidemias but current thyroid analogs have undesirable side effects, particularly cardiac stimulation. To identify inhibitors that specifically prevent the interaction of TR with the steroid receptor coregulator 2 (SRC2), a fluorescence polarization assay was screened. This assay detects interaction of the ligand-binding domain of human TRbeta with a Texas Red labeled SRC2 peptide, corresponding to a 20 amino acid region of the nuclear receptor interaction domain (Arnold et al., 2006). Total fluorescence (555 nm excitation and 632 nm emission) was measured to identify potential fluorescent and light absorbing compounds. Such compounds may be artifacts that interfere with the fluorescence polarization assay. This assay is a confirmation assay for AID 1479. Arnold, L. A.; Estebanez-Perpina, E.; Togashi, M.; Shelat, A.; Ocasio, C. A.; McReynolds, A. C.; Nguyen, P.; Baxter, J. D.; Fletterick, R. J.; Webb, P.; Guy, R. K. A high-throughput screening method to identify small molecule inhibitors of thyroid hormone receptor coactivator binding. Sci STKE 2006, p 13.
NCGC Assay Protocol Summary: For screening, 5 uL/well 0.6 uM TRbeta and 20 nM SRC2 Texas Red in protein buffer (20mM Tris hydrochloride, 100mM NaCl, 10% glycerol, 1mM EDTA, 0.01% NP-40, 1mM DTT, 1uM T3 and 5% DMSO) was dispensed into black solid 1536-well plates (Grenier) using a solenoid-based dispenser. Following transfer of 23 nL compound or DMSO vehicle by a pin tool, the plates were centrifuged 15 s at 1000 RPM and incubated 5 hr at ambient temperature. The plates were read by an Envision (Perkin Elmer) to detect fluorescence polarization of SRC2 Texas Red (555 nm excitation and 632 nm emission). Data were normalized to unbound (all components except TRbeta) and bound SRC2 Texas Red controls. Total fluorescence (TF) was calculated as follows: TF = S + 2P where S and P are fluorescence readings in the parallel and perpendicular channels, respectively. In this assay, we provide % activity data for each concentration as well as potencies for the active compounds.

Which “total fluorescence change, both ways” value does the source give for Cn1c(-c2ccc(=O)[nH]c2)nc2ccccc21 here?
Its value is 5.74%.

For CN(CCO)c1nc(N)c2c(N)nc3c(c2c1C#N)CC(=O)N3C1CCCC1, which “total fluorescence change, both ways” value is on record?
Its value is -1.92%.

With CC1(C)CC(=O)C(N=Nc2cccc(S(=O)(=O)N3CCOCC3)c2)=C(O)C1 as the compound, how does the “total fluorescence change, both ways” value read?
Its value is -1.25%.

With Nc1cnccc1C(=O)O as the compound, how does the “total fluorescence change, both ways” value read?
The value was 11.1%.

For C=CCSc1nnc2n(-c3ccccc3OC)c(=O)c3c4c(sc3n12)CCC4, which “total fluorescence change, both ways” value is on record?
Its value is 3.26%.

With COC(=O)c1ccccc1-c1ccc(C(c2c(C)[nH][nH]c2=O)c2c(C)[nH][nH]c2=O)o1 as the compound, how does the “total fluorescence change, both ways” value read?
Its value is 4.88%.

Which “total fluorescence change, both ways” value does the source give for O=C1CCCC(O)=C1N=Nc1cccc(S(=O)(=O)N2CCOCC2)c1 here?
The value was 5.17%.

With CCCc1cc(=O)[nH]c(=S)[nH]1 as the compound, how does the “total fluorescence change, both ways” value read?
Its value is -2%.

For CS(=O)(=O)c1ccc(C(=O)OCC(=O)NC23CC4CC(CC(C4)C2)C3)cc1[N+](=O)[O-], which “total fluorescence change, both ways” value is on record?
The value was 5.22%.

With O=C(O)/C=C/C(=O)Nc1ccc(OC(F)(F)F)cc1Br as the compound, how does the “total fluorescence change, both ways” value read?
Its value is 10.6%.

Which “total fluorescence change, both ways” value does the source give for CCc1ccc2c(c1)c1nc(C)sc1n2CC here?
The value was 0.366%.

With CN(C(=S)Nc1cccnc1)c1ccc(O)cc1 as the compound, how does the “total fluorescence change, both ways” value read?
Its value is 5.43%.

Which “total fluorescence change, both ways” value does the source give for O=C(O)[C@H]1CN(CCCP(=O)(O)O)CCN1 here?
Its value is -7.22% [at 184 µM].

With CCOc1ccc(NC(=O)C(c2ccccn2)N(C(=O)CCl)c2ccc(F)cc2)cc1 (stereo not given) as the compound, how does the “total fluorescence change, both ways” value read?
The value was 1.73%.

Which “total fluorescence change, both ways” value does the source give for Cc1nnc(SCC(=O)Nc2ccc(N(C)C)cc2)[nH]c1=O here?
Its value is 4.51% [at 184 µM].

Which “total fluorescence change, both ways” value does the source give for CC(=O)NC1N=C(C)N(c2ccccc2)C1=O (stereo not given) here?
The value was 9.72%.

Which “total fluorescence change, both ways” value does the source give for CCN(CC)S(=O)(=O)c1cccc(N=NC2=C(O)CCCC2=O)c1 here?
Its value is 6.08%.

With CCN(C(=O)C1CCCN(c2ncnc3onc(-c4ccc(F)cc4)c23)C1)c1ccccc1 (stereo not given) as the compound, how does the “total fluorescence change, both ways” value read?
The value was 5.18% [at 184 µM].

For Cc1ccc(-c2nc(S(=O)(=O)c3ccc(F)cc3)c(SCC(=O)NCC3CCCO3)o2)cc1 (stereo not given), which “total fluorescence change, both ways” value is on record?
The value was -10.4%.

Which “total fluorescence change, both ways” value does the source give for Cn1cc[nH]c1=S here?
The value was -0.484%.

For Cn1cc(/C=C2\SC(=S)N(NC(=O)c3ccccc3)C2=O)c2ccccc21, which Potency is on record?
The Potency was 70.8 µM [fluorescent] (active).

For Cc1ccccc1Nc1cc2ccccc2c(=O)[nH]1, which Potency is on record?
The Potency was “inactive”.

With CS(=O)(=O)c1ccc(C(=O)OCC(=O)NC(=O)C2CCCCC2)cc1[N+](=O)[O-] as the compound, how does the “total fluorescence change, both ways” value read?
Its value is -3.18%.

With Nc1cc(-c2ccncc2)c[nH]c1=O as the compound, how does the Potency read?
The Potency was “inactive”.

For COc1cc(C(c2c(C)[nH][nH]c2=O)c2c(C)[nH][nH]c2=O)ccc1OC(=O)c1cccc(C)c1, which “total fluorescence change, both ways” value is on record?
Its value is 1.17% [at 184 µM].

Which “total fluorescence change, both ways” value does the source give for Cc1cccc(S(=O)(=O)c2cn(Cc3ccccc3)c3cc(N4CCC(C)CC4)c(F)cc3c2=O)c1 here?
The value was 5.69% [at 184 µM].

Which “total fluorescence change, both ways” value does the source give for Cc1cc(C)cc(OCC(=O)NCCc2nc3ccccc3[nH]2)c1 here?
Its value is 6.66% [at 184 µM].

Which “total fluorescence change, both ways” value does the source give for CN(C)c1cc(Cl)c2nonc2c1N here?
Its value is 1.14%.

With COc1ccc(C(=O)Oc2ccc(C(c3c(C)[nH][nH]c3=O)c3c(C)[nH][nH]c3=O)cc2OC)cc1 as the compound, how does the “total fluorescence change, both ways” value read?
The value was 6.44% [at 184 µM].

Which Potency does the source give for CN1CCc2ccc3c4c2[C@]1(C)Cc1cccc(c1-4)OCO3 here?
The Potency was 100 µM [fluorescent] (active).

Which “total fluorescence change, both ways” value does the source give for Cc1cccc(Cn2c(C(=O)OC(C)C)cc3c2ccn3C)c1 here?
Its value is 2.46%.

Which “total fluorescence change, both ways” value does the source give for Cn1c(NNC(=O)c2c(F)cccc2F)cc(=O)n(C)c1=O here?
The value was 2.85%.

With O=c1[nH]c(Nc2ccccc2)cc2ccccc12 as the compound, how does the “total fluorescence change, both ways” value read?
Its value is 5.66%.

With O=C1CNC(=S)N1c1nc(-c2ccccc2)cs1 as the compound, how does the Potency read?
Its Potency is 11.2 µM [quencher] (active).

With CN1N=C(C(C)(C)C)CC1=O as the compound, how does the “total fluorescence change, both ways” value read?
Its value is 1.82%.

Which “total fluorescence change, both ways” value does the source give for CCCc1nc2c(=O)n(C)c(=O)nc-2n(C)n1 here?
Its value is 4.23%.

For COc1ccccc1Nc1cc2ccccc2c(=O)[nH]1, which “total fluorescence change, both ways” value is on record?
Its value is -10.5%.

Which “total fluorescence change, both ways” value does the source give for O=C(O)C1C2C=CC(O2)C1C(=O)Nc1ccc(S(=O)(=O)N2CCc3ccccc32)cc1 (stereo not given) here?
The value was 9.53%.

With CCOc1cc(C(c2c(C)[nH][nH]c2=O)c2c(C)[nH][nH]c2=O)ccc1OS(=O)(=O)c1ccc(C)cc1 as the compound, how does the “total fluorescence change, both ways” value read?
Its value is 5.37%.

For Nc1cc(-c2ccccc2)c[nH]c1=O, which “total fluorescence change, both ways” value is on record?
Its value is -2.47%.
